Results: PubChem BioAssay (NCATS)
“And” between values parts separate entries of the source, which are not always exact repeats. Equal values may be shown once. Records with an inconclusive call do not appear. Where a call stands in place of a potency, no number is given. A structure can be active in one record and inactive in another. The source made the active and inactive calls. Unless noted, calls come from the whole dose curve; as a rule, active = well fitted curve in the direction sought with a large enough effect; inconclusive = small, poorly fitted or top-dose-only effect, or another doubt; inactive = no such curve, though single readings can be large; an effect the other way counts as inactive or inconclusive.

Key:
[1] = AP1 Signaling Pathway (AID 357; active = well fitted curve in either direction with a large enough effect, not every such curve was filed as active;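 note: ME-180 reporter cells stimulated with EGF at its EC50 level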); conditions: ME-180 AP-1-bla reporter, EGF-induced, beta-lactamase ratio, 5 h; at 38 µM (top of the series)
Outline: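 A ratiometric CCF4 readout (405 nm excitation; 460 and 530 nm emission) quantified AP-1-driven beta-lactamase in ME-180 cells after 5 h with compound and EC50 EGF; AC50 values were derived for activators and inhibitors.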

[2] = target: Cytochrome P450 1A2 (Homo sapiens) (UniProt P05177); assay: p450-cyp1a2 (AID 410; calls by dose curve; note: potency is the fitted concentration of half-maximal effect); conditions: recombinant CYP1A2, luciferin-ME demethylation, luminescence; series mostly up to 57 µM
Outline: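 Human CYP1A2 (20nM) demethylated Luciferin-ME at its Km (100uM) in 100mM KPO4. After 10 min compound preincubation, NADPH regeneration ran the reaction 60 min at room temperature. Luciferin was read by luminescence, normalized to 57 uM furafylline.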

[3] = NFAT Signaling Pathway (AID 444; active = well fitted curve in either direction with a large enough effect, not every such curve was filed as active;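 note: carbachol stimulus at about its EC50 of 1 µM final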); conditions: Jurkat NFAT-bla M1, carbachol, beta-lactamase ratio, 5 h; at 38 µM (top of the series)
Outline: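 Read-out: CCF4 FRET ratio (460 nm/530 nm) after 1 h RT dye loading, used for %activity and AC50 from titration series. Cells: Jurkat NFAT-β-lactamase/M1 line, treated with compound plus 1 uM carbachol for 5 h, 37 °C.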

[4] = Stat Signaling Pathway (AID 446; active = well fitted curve in either direction with a large enough effect, not every such curve was filed as active;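 note: ME-180 cervical cancer cells given 40 pM IL-6 alongside compound; SIE-controlled beta-lactamase reporter measured as 460/530 nm FRET emission ratio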); conditions: ME-180 (cervical carcinoma) SIE beta-lactamase reporter, IL-6 stimulated, 5 h; at 38 µM (top of the series)
Outline: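 IL-6/STAT signaling read in ME-180 cells via an SIE beta-lactamase reporter. Stimulus was 40 pM IL-6 (its AC50) for 5 hrs, so both activation and inhibition register.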

[5] = target: Glucocorticoid receptor (Homo sapiens) (UniProt P04150); assay: GR-GFP Redistribution (AID 450;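 active = compounds whose dose series gives a full or clear partial fitted curve of increased nuclear translocation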; note: potency is the fitted concentration of half-maximal effect); conditions: U2OS GR-GFP nuclear translocation, laser cytometry, 2 h
[6] = target: Glucocorticoid receptor (Homo sapiens) (UniProt P04150); assay: GR-EFC Redistribution (AID 451; calls by dose curve; note: potency is the fitted concentration of half-maximal effect); conditions: CHO-K1 GR-EFC translocation, beta-gal luminescence, 2 h
Outline: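 Translocation of GR-ED fusion to nuclear EA restores b-gal, read by luminescence after 1 h room-temperature detection. Engineered CHO-K1 biosensor cells, 1,000/well, exposed 2 h at 37 C to titrations up to 46 uM final.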

[7] = target: Mitogen-activated protein kinase 10 (Mus musculus) (UniProt Q61831); assay: JNK3 AlphaScreen Assay (AID 530; active = well fitted curve in either direction with a large enough effect, not every such curve was filed as active;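 note: kinase came from lysate of stimulated human HepG2 cells; signal reports phosphorylation of biotinylated GST-cJun 1-79 at Ser73 with 10 µM ATP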); conditions: JNK3 lysate, c-Jun phosphorylation; series mostly up to 57.1 µM
Outline: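 Room-temperature AlphaScreen kinase assay; pre-activated HepG2 lysate as JNK3 source, biotin-GST-cJun(1-79) substrate, 10 uM ATP, compound 15 min preincubation.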

[8] = target: 3',5'-cyclic-AMP phosphodiesterase 4B (Homo sapiens) (UniProt Q07343); assay: qHTS Assay for Inhibitors of PDE-IV (AID 607; active = well fitted activation curve with a large enough effect in the main read-out, with a control signal flat, not every such curve was filed as active); conditions: HEK293 ACTOne CNG channel cells, membrane potential fluorescence; series mostly up to 22.9 µM
Outline: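 Live HEK293 cells with a modified cyclic nucleotide-gated (CNG) channel report intracellular cAMP via membrane-potential dye fluorescence (ex 535/em 590 nm). Endogenous PDE-IV was targeted. Compounds were tested at up to 22.9 uM final; RO 20-1724 100 uM served as control.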

[9] = target: Guanine nucleotide-binding protein G(i) subunit alpha-1 (Homo sapiens) (UniProt P63096); assay: qHTS Assay for Inhibitors of RGS12 GoLoco Motif Activity (Green Fluorophore) (AID 879); conditions: Galphai1/FITC-RGS12 GoLoco peptide, fluorescence polarization; series mostly up to 57.1 µM;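 note: negative values mean loss of peptide binding seen as reduced polarization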
Outline: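 Fluorescence polarization assay: 50 nM Gαi1 with 10 nM FITC-labeled RGS12 GoLoco peptide in 10 mM Tris pH 7.5, 150 mM NaCl, 0.1 mM GDP, 0.05% NP40, 10 min at room temperature with compound.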

[10] = target: Pyruvate kinase PKM (Homo sapiens) (UniProt P14618); assay: qHTS Assay for Activators of Human Muscle Pyruvate Kinase (AID 954; active = well fitted curve in the direction sought with a large enough effect, not every such curve was filed as active); conditions: purified human muscle pyruvate kinase, luciferase-coupled luminescence, 1 h; series mostly up to 57.5 µM
Outline: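 Enzyme was run at intermediate activity so both inhibitors and activators could be detected. ATP formed from ADP and PEP by 0.1 nM human PKM2 during a 1 h room-temperature incubation was quantified by coupled luciferase luminescence.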

[11] = target: alpha-glucosidase (Oryza sativa, rice) (UniProt Q653V4); assay: Counterscreen for Glucocerebrosidase Inhibitors: qHTS Assay for Rice alpha-Glucosidase at pH 5.0 (AID 997); conditions: rice alpha-glucosidase enzyme activity; series mostly up to 76.9 µM
Outline: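 Rice alpha-glucosidase (4 nM final) with 400 uM 4-methylumbelliferyl-alpha-D-glucopyranoside in citrate buffer pH 5.0, 20 min at room temperature, stopped at pH 10; fluorescence 365/440 nm, compounds 0.7 nM–77 uM, AC50 from Hill fits.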

[12] = target: DNA dC->dU-editing enzyme APOBEC-3G (Homo sapiens) (UniProt Q9HC16); assay: qHTS for inhibitors of Vif-A3G interactions: Validation (AID 588379); conditions: Vif-A3G protein interaction assay; series mostly up to 46.1 µM
Outline: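 HeLa cells stably expressing Vif and A3G-eYFP, 700 cells/well, incubated overnight at 37 deg C, then exposed to compound overnight at 37 deg C. Inhibition of Vif-mediated degradation read as increased yellow fluorescence (Ex 488/Em 500-530) by laser-scanning cytometry.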

[13] = system: Zika virus NS2B-NS3 protease; assay: Primary screen GU AMC qHTS for Zika virus inhibitors (AID 1347154); conditions: Zika NS2B-NS3 unlinked protease, AMC fluorogenic substrate; series mostly up to 54.1 µM; note: nearly all actives have a fitted effect of over 70% in size
Outline: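 Fluorogenic AMC-substrate cleavage by noncovalent NS2B-NS3 protease complex (25 nM, pH 8.0 Tris buffer with Tween 20) followed for 15 minutes at room temperature (~20% conversion). Percent inhibition from ex340/em450 signal change, fitted by 4-parameter Hill equation.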

[14] = Primary qHTS for small molecule stabilizers of the endoplasmic reticulum resident proteome: Secreted ER Calcium Modulated Protein (SERCaMP) assay (AID 1508630); conditions: SH-SY5Y GLuc-SERCaMP (Gaussia luciferase released on ER calcium loss) secretion, thapsigargin, luminescence; series mostly up to 38.4 µM
Outline: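 GLuc-SERCaMP-expressing SH-SY5Y cells, pretreated 16 h with compound, are challenged with thapsigargin to empty ER calcium stores; after 4 h, coelenterazine is added directly to the medium and luminescence is imaged.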

[15] = target: Cytochrome P450 3A4 (Homo sapiens) (UniProt P08684); assay: qHTS Assay for Activators of Cytochrome P450 3A4 (AID 885); conditions: recombinant CYP3A4, Luciferin-PPXE luminescence, 60 min; series mostly up to 57.1 µM; note: nearly all actives have a fitted effect of over 65% in size
Outline: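 Quantitative HTS format: compounds preincubated with 20nM human CYP3A4 and Luciferin-PPXE substrate at KM, reaction started by NADPH regeneration, stopped after 60 min, luciferase luminescence read 20 min later.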

[16] = target: Ubiquitin carboxyl-terminal hydrolase 1 (Homo sapiens) (UniProt O94782); assay: Inhibitors of USP1/UAF1: Pilot qHTS (AID 504865); conditions: purified USP1/UAF1, Ub-rhodamine cleavage fluorescence; series mostly up to 114 µM;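 note: rhodamine fluorescence freed from ubiquitin-rhodamine substrate followed over time; top concentration of the series differs between compounds; nearly all actives have a fitted effect of over 35% in size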
Outline: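 1nM USP1/UAF1 + cpd, 15 min RT; start w/ Ub-Rho 150nM final; kinetic FL 480/540 nm, 6 reads q60 s. Buffer 50mM HEPES pH 7.8, 0.5mM EDTA, 1mM TCEP, 0.01% Tween-20, 0.1 mg/ml BSA.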

[17] = target: Cytochrome P450 3A4 (Homo sapiens) (UniProt P08684); assay: qHTS Assay for Inhibitors and Substrates of Cytochrome P450 3A4 (AID 884); conditions: recombinant CYP3A4, Luciferin-PPXE luminescence; series mostly up to 57.1 µM; note: potency is the fitted concentration of half-maximal effect; nearly all actives have a fitted effect of over 50% in size
Outline: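 20 nM human CYP3A4 with 25 uM Luciferin-PPXE (at KM) in 200 mM KPO4, preincubated 10 min with compound; NADPH regeneration started a 60 min RT reaction. Luciferin detected by luminescence, normalized to 57 uM ketoconazole as full inhibition.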

[18] = target: Cytochrome P450 2C19 (Homo sapiens) (UniProt P33261); assay: qHTS Assay for Inhibitors and Substrates of Cytochrome P450 2C19 (AID 899); conditions: recombinant CYP2C19, luciferin-H EGE luminescence; series mostly up to 57.1 µM; note: potency is the fitted concentration of half-maximal effect; nearly all actives have a fitted effect of over 60% in size
Outline: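 Reactions contain 5nM enzyme, 10uM Luciferin-H EGE (KM) and 50mM KPO4; compound preincubates 10 min at 37C, NADPH regeneration starts turnover for 60 min. Luminescence after detection reagent gives activity.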

Cytochrome P450 3A4 (Homo sapiens), sequence (P08684 whole entry, looked up): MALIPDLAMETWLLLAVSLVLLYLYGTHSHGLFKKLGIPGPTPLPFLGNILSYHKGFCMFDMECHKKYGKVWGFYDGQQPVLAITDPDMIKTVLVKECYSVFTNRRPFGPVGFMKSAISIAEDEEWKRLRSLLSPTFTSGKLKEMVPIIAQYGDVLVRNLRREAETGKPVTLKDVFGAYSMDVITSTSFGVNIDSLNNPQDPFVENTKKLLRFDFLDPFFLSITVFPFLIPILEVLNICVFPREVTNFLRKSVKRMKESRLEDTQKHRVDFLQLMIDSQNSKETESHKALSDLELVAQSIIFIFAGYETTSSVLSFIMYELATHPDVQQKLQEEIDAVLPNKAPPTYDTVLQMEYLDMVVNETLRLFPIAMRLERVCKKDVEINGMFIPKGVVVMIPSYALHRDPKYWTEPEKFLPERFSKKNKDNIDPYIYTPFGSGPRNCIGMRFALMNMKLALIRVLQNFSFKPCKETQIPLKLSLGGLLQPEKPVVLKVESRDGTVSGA
Glucocorticoid receptor (Homo sapiens), sequence (P04150 whole entry, looked up, the tested form may be a part): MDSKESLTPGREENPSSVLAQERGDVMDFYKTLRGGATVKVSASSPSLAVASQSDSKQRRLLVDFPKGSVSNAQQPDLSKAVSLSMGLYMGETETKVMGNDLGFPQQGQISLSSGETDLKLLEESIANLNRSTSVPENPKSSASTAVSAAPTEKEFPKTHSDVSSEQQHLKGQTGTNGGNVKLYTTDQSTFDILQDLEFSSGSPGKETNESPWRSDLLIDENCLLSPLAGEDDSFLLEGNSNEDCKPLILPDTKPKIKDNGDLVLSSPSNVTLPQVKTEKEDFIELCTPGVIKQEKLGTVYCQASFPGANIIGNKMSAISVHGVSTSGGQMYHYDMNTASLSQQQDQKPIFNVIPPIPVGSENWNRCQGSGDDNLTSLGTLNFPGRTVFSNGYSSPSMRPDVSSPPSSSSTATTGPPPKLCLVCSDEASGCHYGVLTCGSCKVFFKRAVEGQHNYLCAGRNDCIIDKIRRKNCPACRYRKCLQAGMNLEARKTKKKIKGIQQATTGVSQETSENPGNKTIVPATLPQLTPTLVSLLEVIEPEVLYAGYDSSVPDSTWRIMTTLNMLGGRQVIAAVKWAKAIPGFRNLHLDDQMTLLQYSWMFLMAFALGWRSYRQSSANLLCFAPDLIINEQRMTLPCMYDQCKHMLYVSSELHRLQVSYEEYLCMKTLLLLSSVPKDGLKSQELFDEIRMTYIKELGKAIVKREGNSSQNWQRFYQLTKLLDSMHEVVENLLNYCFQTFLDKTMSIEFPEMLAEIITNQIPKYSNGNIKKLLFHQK
Ubiquitin carboxyl-terminal hydrolase 1 (Homo sapiens), sequence (O94782 whole entry, looked up): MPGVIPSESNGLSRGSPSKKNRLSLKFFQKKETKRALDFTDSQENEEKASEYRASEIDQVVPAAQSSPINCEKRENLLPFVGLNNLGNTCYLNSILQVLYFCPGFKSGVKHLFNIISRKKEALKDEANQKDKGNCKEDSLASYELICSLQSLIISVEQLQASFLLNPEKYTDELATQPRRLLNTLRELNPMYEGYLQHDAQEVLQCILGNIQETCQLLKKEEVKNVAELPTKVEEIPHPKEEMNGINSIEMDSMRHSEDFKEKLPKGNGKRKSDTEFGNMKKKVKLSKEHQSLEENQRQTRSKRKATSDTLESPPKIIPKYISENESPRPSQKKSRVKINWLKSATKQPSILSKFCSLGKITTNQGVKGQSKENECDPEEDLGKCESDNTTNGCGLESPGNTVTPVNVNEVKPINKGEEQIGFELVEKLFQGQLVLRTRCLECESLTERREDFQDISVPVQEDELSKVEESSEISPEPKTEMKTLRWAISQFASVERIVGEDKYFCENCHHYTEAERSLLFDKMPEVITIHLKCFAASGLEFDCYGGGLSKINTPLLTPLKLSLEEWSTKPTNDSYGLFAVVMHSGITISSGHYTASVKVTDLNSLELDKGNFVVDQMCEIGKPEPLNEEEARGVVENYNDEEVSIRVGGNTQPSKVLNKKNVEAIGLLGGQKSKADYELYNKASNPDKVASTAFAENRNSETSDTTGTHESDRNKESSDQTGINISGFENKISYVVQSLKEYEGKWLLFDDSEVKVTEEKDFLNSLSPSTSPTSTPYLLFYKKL
Cytochrome P450 1A2 (Homo sapiens), sequence (P05177 whole entry, looked up): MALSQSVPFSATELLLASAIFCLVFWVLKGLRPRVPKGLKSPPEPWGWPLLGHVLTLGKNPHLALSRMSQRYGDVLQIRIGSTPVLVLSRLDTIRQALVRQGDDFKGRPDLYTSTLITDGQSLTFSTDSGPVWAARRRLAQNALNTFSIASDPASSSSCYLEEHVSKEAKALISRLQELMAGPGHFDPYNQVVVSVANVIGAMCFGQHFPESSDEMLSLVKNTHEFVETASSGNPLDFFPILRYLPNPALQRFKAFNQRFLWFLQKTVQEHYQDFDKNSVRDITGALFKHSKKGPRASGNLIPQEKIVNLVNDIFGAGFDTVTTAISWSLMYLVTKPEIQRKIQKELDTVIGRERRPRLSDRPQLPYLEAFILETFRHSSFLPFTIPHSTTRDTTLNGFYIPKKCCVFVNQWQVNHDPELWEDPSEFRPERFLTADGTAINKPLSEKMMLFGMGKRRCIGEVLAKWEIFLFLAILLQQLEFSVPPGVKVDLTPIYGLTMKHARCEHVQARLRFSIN
DNA dC->dU-editing enzyme APOBEC-3G (Homo sapiens), sequence (Q9HC16 whole entry, looked up): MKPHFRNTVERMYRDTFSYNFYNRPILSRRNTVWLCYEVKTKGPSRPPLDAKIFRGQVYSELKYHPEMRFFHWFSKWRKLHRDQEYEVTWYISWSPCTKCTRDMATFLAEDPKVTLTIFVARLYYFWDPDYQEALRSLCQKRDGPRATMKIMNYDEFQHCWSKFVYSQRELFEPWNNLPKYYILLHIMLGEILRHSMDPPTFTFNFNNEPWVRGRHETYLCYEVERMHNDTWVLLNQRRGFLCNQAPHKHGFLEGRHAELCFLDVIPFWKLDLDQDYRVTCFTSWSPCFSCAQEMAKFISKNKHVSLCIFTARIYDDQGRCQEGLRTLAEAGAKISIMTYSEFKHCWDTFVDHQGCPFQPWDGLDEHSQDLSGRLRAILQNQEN
3',5'-cyclic-AMP phosphodiesterase 4B (Homo sapiens), sequence (Q07343 whole entry, looked up): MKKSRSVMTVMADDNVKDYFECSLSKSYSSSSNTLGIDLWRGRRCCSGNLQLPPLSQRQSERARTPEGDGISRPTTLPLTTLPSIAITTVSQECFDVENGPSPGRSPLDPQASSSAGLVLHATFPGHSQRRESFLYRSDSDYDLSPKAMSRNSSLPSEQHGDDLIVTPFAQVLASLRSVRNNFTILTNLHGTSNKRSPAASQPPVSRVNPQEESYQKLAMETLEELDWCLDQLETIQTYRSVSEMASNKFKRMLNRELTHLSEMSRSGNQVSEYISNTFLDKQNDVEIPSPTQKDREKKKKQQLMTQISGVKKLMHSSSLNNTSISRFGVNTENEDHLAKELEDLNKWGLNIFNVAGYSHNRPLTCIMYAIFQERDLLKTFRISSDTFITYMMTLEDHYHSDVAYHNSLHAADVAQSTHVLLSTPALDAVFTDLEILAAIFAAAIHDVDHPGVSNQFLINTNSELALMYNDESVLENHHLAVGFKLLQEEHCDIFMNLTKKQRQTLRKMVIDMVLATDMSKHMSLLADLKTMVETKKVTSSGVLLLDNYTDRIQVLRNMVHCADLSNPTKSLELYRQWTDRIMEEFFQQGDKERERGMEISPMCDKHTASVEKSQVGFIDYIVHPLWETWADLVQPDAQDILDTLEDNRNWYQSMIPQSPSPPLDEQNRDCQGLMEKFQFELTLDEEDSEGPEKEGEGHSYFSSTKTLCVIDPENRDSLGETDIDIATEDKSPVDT
Pyruvate kinase PKM (Homo sapiens), sequence (P14618 whole entry, looked up): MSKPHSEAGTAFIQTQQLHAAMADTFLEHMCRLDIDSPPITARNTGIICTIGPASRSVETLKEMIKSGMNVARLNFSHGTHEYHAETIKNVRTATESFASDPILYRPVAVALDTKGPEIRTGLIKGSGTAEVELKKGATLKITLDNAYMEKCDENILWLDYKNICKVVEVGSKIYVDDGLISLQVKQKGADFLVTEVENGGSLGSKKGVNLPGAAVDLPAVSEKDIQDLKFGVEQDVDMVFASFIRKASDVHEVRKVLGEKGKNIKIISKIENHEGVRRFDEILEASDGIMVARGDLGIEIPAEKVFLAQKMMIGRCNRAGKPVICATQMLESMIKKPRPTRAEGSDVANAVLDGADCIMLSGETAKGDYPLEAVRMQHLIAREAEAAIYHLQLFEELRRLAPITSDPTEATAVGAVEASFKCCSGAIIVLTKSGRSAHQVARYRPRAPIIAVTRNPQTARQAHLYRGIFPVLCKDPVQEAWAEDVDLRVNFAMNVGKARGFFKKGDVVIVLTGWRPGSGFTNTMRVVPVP
Guanine nucleotide-binding protein G(i) subunit alpha-1 (Homo sapiens), sequence (P63096 whole entry, looked up): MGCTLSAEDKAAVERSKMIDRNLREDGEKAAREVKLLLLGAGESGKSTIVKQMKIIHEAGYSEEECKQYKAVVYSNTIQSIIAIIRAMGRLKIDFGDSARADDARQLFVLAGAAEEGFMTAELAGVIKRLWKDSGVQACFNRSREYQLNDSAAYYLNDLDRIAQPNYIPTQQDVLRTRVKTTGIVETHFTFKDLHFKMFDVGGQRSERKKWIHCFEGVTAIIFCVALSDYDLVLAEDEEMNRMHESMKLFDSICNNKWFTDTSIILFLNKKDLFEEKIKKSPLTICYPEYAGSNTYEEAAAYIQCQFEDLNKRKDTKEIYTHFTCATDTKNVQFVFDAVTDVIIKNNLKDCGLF

Structure (SMILES) | activity change, negative = inhibition [1] | Potency [2] | activity change, negative = inhibition [3] | activity, negative = inhibition [4] | Potency [5] | Potency [6] | Potency [7] | Potency [8] | outcome [9] | outcome [10] | outcome [11] | Potency [12] | Potency [13] | Potency [14] | Potency [15] | Potency [16] | Potency [17] | Potency [18]
C[C@@H]1CCN=C(N)S1 | 12.9% (inactive) | inactive and 39.8 µM (active) | 2.83% (inactive) | 9.1% (inactive) | > 46 µM (inactive) | > 46 µM (inactive) | inactive | inactive | inactive | inactive | inactive | inactive | inactive | inactive | – | – | – | –
CN[C@@H]1[C@H](O)[C@H](O[C@@H]2[C@H](O)[C@@H](O[C@H]3O[C@H]([C@@H](C)NC)CC[C@H]3N)[C@@H](N)C[C@H]2N)OC[C@]1(C)O | – | – | – | – | – | – | – | – | – | – | – | – | inactive | inactive | – | – | – | –
C#C[C@]1(O)CC[C@H]2[C@H]3CCC4=Cc5oncc5C[C@]4(C)[C@@H]3CC[C@]21C | – | 12.6 µM (active) | – | – | > 46 µM (inactive) | > 46 µM (inactive) | – | – | inactive | inactive | inactive | inactive | inactive | inactive | inactive | inactive | – | –
COc1ccc(OC)c2c(=S)c3ccccc3[nH]c12 | – | 0.0631 µM (active) | – | – | > 46 µM (inactive) | > 46 µM (inactive) | – | inactive | – | – | – | inactive | inactive | inactive | inactive | – | 7.94 µM (active) | –
COC(=O)Nc1ccc2[nH]cc(CCNC(C)=O)c2c1 | – | 0.316 µM (active) | – | – | > 46 µM (inactive) | > 46 µM (inactive) | inactive | inactive | – | – | – | inactive | inactive | inactive | – | inactive | – | –
O=C(c1c(O)c2ccc(Cl)cc2[nH]c1=O)C1CC1 | – | 0.0794 µM (active) | – | – | > 46 µM (inactive) | > 46 µM (inactive) | inactive | inactive | – | – | – | inactive | inactive | inactive | inactive | inactive | – | –
CC[C@]1(O)C[C@@H]2CN(CCc3c([nH]c4ccccc34)[C@](C(=O)OC)(c3cc4c(cc3OC)N(C)[C@H]3[C@](O)(C(=O)OC)[C@@H](C(=O)OC)[C@@]5(CC)C=CCN6CC[C@@]43[C@@H]65)C2)C1 | – | inactive | – | – | > 46 µM (inactive) | > 46 µM (inactive) | inactive | – | – | – | – | inactive | inactive | inactive | inactive | inactive | – | –
c1ccc(N2CCN(CCCOc3ccc4c(c3)OCO4)CC2)cc1 | – | 12.6 µM (active) | – | – | > 46 µM (inactive) | > 46 µM (inactive) | inactive | – | – | – | – | inactive | inactive | inactive | inactive | inactive | 3.16 µM (active) | 5.01 µM (active)
O=C(Nc1ccccc1)[C@@]12C[C@@H]1/C(=N/O)c1ccccc1O2 | – | 2.51 µM (active) | – | – | > 46 µM (inactive) | > 46 µM (inactive) | – | inactive | – | – | – | inactive | inactive | inactive | – | – | – | –
